Screening results (PubChem BioAssay)
G9a inh – inhibitors of human histone lysine methyltransferase G9a. G9a H3K9 monomethylation, AlphaScreen, 2 h. Potency, µM (series often up to 102 µM), for the others: at the top dose activity, negative = inhibition, most hits filed as inhibitors. AID 504332. actives 8.8% (n = 350,000); note: % is set by controls: 0 for no effect and ±100 for the full control effect; nearly all actives have a fitted effect of over 75% in size
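Step 1: enzyme (final 20 nM) with compound, 15 min RT. Step 2: substrate peptide 500 nM and SAM 20 uM, 2 h RT. Step 3: anti-H3K9me1 antibody and AlphaScreen beads, 10 min, then plate read.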
HP1b chromo inh – blocks HP1-beta chromodomain binding to methylated histone tails. P83916. AlphaScreen HP1-beta / biotin-H3K9me3 peptide binding. Potency, µM (highest dose often 114 µM), for inactives: top-dose activity change, negative = inhibition, hits mostly inhibitors. actives 0.56% (n = 390,000); note: nearly all actives have a fitted effect of over 70% in size
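Compound inhibition of the preformed complex between 50 nM HP1-beta and 50 nM biotinylated H3K9me3 peptide was read by AlphaScreen. Buffer was PBS pH 7.4 with 0.01% Tween-20. Incubations ran 30 min at room temperature, with 10 ug/mL donor/acceptor beads.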
L3MBTL1 block – L3MBTL1 (human) inhibition; Potency, µM (doses to about 57.1 µM), for inactives: at the top dose activity, negative = inhibition, actives largely listed as inhibitors; AlphaScreen L3MBTL1–H3K9me1 peptide binding; actives 0.66% (n = 230,000); Q9Y468; note: % is set by controls: 0 for no effect and ±100 for the full control effect; nearly all actives have a fitted effect of over 60% in size
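AlphaScreen proximity signal between nickel-chelate acceptor and streptavidin donor beads (final 10 ug/mL) reports binding of 50 nM L3MBTL1 to 75 nM biotin-H3 K9me1 peptide; complex incubated with compounds 30 min at room temperature; cefsulodin titration as control.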
Sfp PPTase inh – blocks B. subtilis Sfp PPTase activity. Potency, µM, for inactives: largest response in the series, negative = inhibition, usual class: inhibitors. actives 3.5% (n = 310,000). Biochemical Sfp PPTase activity, qHTS;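 note: the enzyme is Sfp with the accession as filed and its product quenches rhodamine fluorescence; 0% = enzyme reaction without inhibitor and -100% = no enzyme wells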
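After 15 min at room temperature with compound, 15 nM Sfp received 5 uM rhodamine-CoA plus 12.5 uM BHQ-2-ybbR (50 mM Hepes pH 7.6, 10 mM MgCl2). Rate came from the fluorescence difference over 30 min, ex 525/em 598 nm.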
BAZ2B inh – blocks human BAZ2B | Q9UIF8 | AID 504333 | Potency, µM (series often up to 114 µM), without a hit: top-dose activity change, negative = inhibition, actives largely listed as inhibitors | AlphaScreen BAZ2B-H3K14Ac peptide displacement | actives 4.4% (n = 360,000); note: % is set by controls: 0 for no effect and ±100 for the full control effect; nearly all actives have a fitted effect of over 60% in size
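Protein-peptide AlphaScreen: BAZ2B 50 nM, b-H3K14Ac 50 nM, 1x PBS pH 7.4 + 0.01% Tween-20. Preincubation 30 min RT; cpd 30 min RT (top 110 uM); beads 20 min RT, light-protected.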
JMJD2A Tudor – JMJD2A Tudor domain (human) inhibition; actives 4.4% (n = 390,000); Potency, µM (titrated, usually from 114 µM), for the others: top-dose activity change, negative = inhibition, usual class: inhibitors; AID 504339; AlphaScreen JMJD2A-Tudor / H3K4me3 peptide binding; note: % is set by controls: 0 for no effect and ±100 for the full control effect; nearly all actives have a fitted effect of over 50% in size
Target sequence (O75164 whole entry, looked up, the tested form may be a part): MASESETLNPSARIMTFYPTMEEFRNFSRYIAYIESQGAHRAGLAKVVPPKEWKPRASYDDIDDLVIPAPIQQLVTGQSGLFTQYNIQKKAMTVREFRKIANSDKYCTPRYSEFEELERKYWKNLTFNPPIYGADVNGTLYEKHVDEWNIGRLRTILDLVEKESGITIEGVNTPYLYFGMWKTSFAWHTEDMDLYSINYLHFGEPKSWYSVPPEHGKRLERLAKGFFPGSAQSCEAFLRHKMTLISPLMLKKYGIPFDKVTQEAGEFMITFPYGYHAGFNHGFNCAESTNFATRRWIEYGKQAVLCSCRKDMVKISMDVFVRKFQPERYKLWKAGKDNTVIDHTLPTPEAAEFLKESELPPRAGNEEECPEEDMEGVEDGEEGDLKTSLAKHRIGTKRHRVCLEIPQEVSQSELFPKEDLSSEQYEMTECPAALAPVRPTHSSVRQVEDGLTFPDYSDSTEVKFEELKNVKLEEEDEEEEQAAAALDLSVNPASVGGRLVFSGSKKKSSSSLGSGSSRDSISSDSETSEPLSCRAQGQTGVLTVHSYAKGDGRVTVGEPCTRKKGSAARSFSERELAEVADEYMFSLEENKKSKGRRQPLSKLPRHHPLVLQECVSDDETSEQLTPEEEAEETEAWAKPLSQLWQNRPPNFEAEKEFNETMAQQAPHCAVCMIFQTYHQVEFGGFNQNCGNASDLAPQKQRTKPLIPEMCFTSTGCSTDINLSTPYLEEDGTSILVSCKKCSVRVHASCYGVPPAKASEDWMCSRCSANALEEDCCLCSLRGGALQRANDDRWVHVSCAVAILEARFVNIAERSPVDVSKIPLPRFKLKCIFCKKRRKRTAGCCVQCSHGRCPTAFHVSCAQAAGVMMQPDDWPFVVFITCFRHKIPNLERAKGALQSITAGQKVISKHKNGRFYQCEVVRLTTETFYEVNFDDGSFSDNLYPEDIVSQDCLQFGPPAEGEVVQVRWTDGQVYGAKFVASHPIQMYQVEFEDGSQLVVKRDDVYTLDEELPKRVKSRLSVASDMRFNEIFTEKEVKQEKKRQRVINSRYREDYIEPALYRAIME
Numbers without * were called inactive; [ ] = another dose, or the depositor's remark. A selection: hits, their analogues and other compounds. The true share with any hit is near 12%. Calls come from the whole dose curve; as a rule, active = well fitted curve in the direction sought with a large enough effect; inconclusive = small, poorly fitted or top-dose-only effect, or another doubt; inactive = no such curve, though single readings can be large; an effect the other way counts as inactive or inconclusive. Potency is the fitted concentration of half-maximal effect.

COC(=O)c1sccc1S(=O)(=O)Nc1ccc(S(N)(=O)=O)cc1 was read as HP1b chromo inh -15%, Sfp PPTase inh -10%, BAZ2B inh -4% and JMJD2A Tudor -9%.
O=C(O)C1Cc2[nH]cnc2C(c2cccc([N+](=O)[O-])c2)N1 (stereo unspecified) was read as G9a inh 10%, HP1b chromo inh 40%, L3MBTL1 block -4%, Sfp PPTase inh -15%, BAZ2B inh inconclusive and JMJD2A Tudor -12%.
Screening NS(=O)(=O)c1cccc(NC(=O)COC(=O)c2cc(-c3ccc(Cl)cc3)nc3ccccc23)c1 returned G9a inh 35µM*, HP1b chromo inh 11%, L3MBTL1 block 2%, Sfp PPTase inh 30%, BAZ2B inh -19% and JMJD2A Tudor -19%.
COc1ccccc1NC(=O)CSC1=Nc2ccccc2N=C(c2ccc(F)cc2)C1 was read as G9a inh 2%[59 µM], HP1b chromo inh 5%[57 µM], BAZ2B inh inconclusive and JMJD2A Tudor -32%.
For Cc1ccc(C)c(N2CCN(S(=O)(=O)c3cc(Br)cc4c3N(C(=O)C3CC3)CC4)CC2)c1 the results were G9a inh 1%[59 µM], HP1b chromo inh 39%, BAZ2B inh -18% and JMJD2A Tudor -12%.
Screening Cc1cc(C)c2c(N)c(C(=O)NN3CC(=O)N(c4ccccc4)CC3=O)sc2n1 returned HP1b chromo inh 30%, L3MBTL1 block -8%, Sfp PPTase inh 21%, BAZ2B inh -22% and JMJD2A Tudor -10%.
Screening COc1cc(/C=C2\SC(=S)N(Nc3ccccc3)C2=O)ccc1O returned G9a inh inconclusive, HP1b chromo inh 50µM*, L3MBTL1 block inconclusive, Sfp PPTase inh inconclusive, BAZ2B inh 40µM* and JMJD2A Tudor 45µM*.
For Cc1cccc(N2CCN(S(=O)(=O)c3cccc4nonc34)CC2C)c1 (stereo unspecified) the results were G9a inh 35µM*, HP1b chromo inh -21%, Sfp PPTase inh 13% and JMJD2A Tudor inconclusive.
N#Cc1ccc(CS(=O)(=O)c2nnnn2-c2ccccc2)cc1 was read as Sfp PPTase inh 9%.
COc1ccc(C(=O)N2CCN(Cc3ccccc3[N+](=O)[O-])CC2)cc1 was read as G9a inh 16µM*, HP1b chromo inh inconclusive, L3MBTL1 block 1%, Sfp PPTase inh -26%, BAZ2B inh 50µM* and JMJD2A Tudor 22µM*.
Screening Cc1ccc(S(=O)(=O)/N=S(/c2ccccc2)C(C)C)cc1 (stereo unspecified) returned G9a inh 4.5µM*, HP1b chromo inh inconclusive, L3MBTL1 block 2%, Sfp PPTase inh 18µM*, BAZ2B inh -2% and JMJD2A Tudor -32%.
For COc1ccc(C=C2SC(=S)NC2=O)cc1 the results were HP1b chromo inh 7% and JMJD2A Tudor -18%.
Screening NC(=O)c1ncn([C@@H]2O[C@H](CNCc3cc(Cl)ccc3OCc3ccc(Cl)cc3)[C@@H](O)[C@H]2O)n1 returned HP1b chromo inh 11% and JMJD2A Tudor -25%.
For Cc1ccc(Cl)c2c1N[C@@H](c1ccc(C(=O)O)cc1)[C@H]1CC=C[C@@H]21 the results were G9a inh inconclusive, HP1b chromo inh 5%, BAZ2B inh inconclusive and JMJD2A Tudor inconclusive.
For CCN(CC)c1ccc(CN(C(=O)c2ccco2)C2CCS(=O)(=O)C2)cc1 (stereo unspecified) the results were G9a inh 45µM*, HP1b chromo inh 4%, L3MBTL1 block -16%, Sfp PPTase inh -3%, BAZ2B inh -36% and JMJD2A Tudor -35%.
Screening COc1ccc2cc(C)c3nnc(SCC(=O)Nc4cc(OC)c(OC)cc4C(=O)O)n3c2c1 returned G9a inh 40µM*, HP1b chromo inh 16%, L3MBTL1 block 0%, Sfp PPTase inh -13%, BAZ2B inh -22% and JMJD2A Tudor -24%.
Screening CC1C/C(=C/c2cccn2C)C(=O)/C(=C/c2cccn2C)C1 (stereo unspecified) returned G9a inh inconclusive, HP1b chromo inh 40µM*, Sfp PPTase inh inconclusive, BAZ2B inh 32µM* and JMJD2A Tudor 25µM*.
For O=C(c1coc(=O)c(Br)c1)N1CCOCC1 the results were G9a inh inconclusive, HP1b chromo inh inconclusive, L3MBTL1 block 14µM*, Sfp PPTase inh 6%, BAZ2B inh 50µM* and JMJD2A Tudor inconclusive.
Screening CC(C)Oc1ccc(C(=O)NN2C(=O)NC3(CCCCC3)C2=O)cc1 returned G9a inh 3%[59 µM], HP1b chromo inh 18%, L3MBTL1 block 7%, BAZ2B inh 2% and JMJD2A Tudor -3%.
Screening Cc1cccc(N2CCN(C(=O)C3CCN(c4ncnc5c4nc4n5CCCCC4)CC3)CC2C)c1 (stereo unspecified) returned G9a inh -32%, HP1b chromo inh 7%, Sfp PPTase inh 3%, BAZ2B inh 35µM* and JMJD2A Tudor -30%.
For CCCCn1c(N)c(N(CCC(C)C)C(=O)c2ccc([N+](=O)[O-])s2)c(=O)[nH]c1=O the results were G9a inh 79µM*, HP1b chromo inh -5%, L3MBTL1 block -3%, BAZ2B inh 6% and JMJD2A Tudor -21%.
For COc1cc([N+](=O)[O-])cc(/C=N/NC(=O)CSc2ccccn2)c1O the results were HP1b chromo inh 25%, Sfp PPTase inh 14%, BAZ2B inh inconclusive and JMJD2A Tudor 79µM*.
COCCCNC(=S)Nc1cc2oc3ccccc3c2cc1OC was read as G9a inh 29%, HP1b chromo inh 35%, Sfp PPTase inh 9%, BAZ2B inh inconclusive and JMJD2A Tudor -23%.
For CCC(=O)N1N=C(c2ccc(C)o2)CC1c1ccc(OC)cc1 (stereo unspecified) the results were G9a inh inconclusive, HP1b chromo inh 44%, L3MBTL1 block -4%[11.4 µM], Sfp PPTase inh -17%, BAZ2B inh -39% and JMJD2A Tudor -10%.
`Cc1ccccc1OC1C=CC(c2ccccc2)OC1CO` (stereo unspecified) gave Sfp PPTase inh -7%.
